Where a name gives a salt, the structure may show the parent alone.
test system: Danio rerio Tg(wt1b:EGFP) embryo, pronephros; experiment: fraction of imaged embryos annotated as normal kidney; higher = less nephrotoxic; extreme values may be limits of the assay; settings: 25 µM; exposure: 24-48 hpf
In short: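 Zebrafish embryos carrying Tg(wt1b:EGFP) were dechorionated and exposed to 25 μM compound (0.5% DMSO) between 24 and 48 hpf at 28.5°C. Their pronephroi were imaged by widefield fluorescence, and each embryo was classed by hand from maximum projections. The measure is the fraction of embryos per treatment falling in the normal-kidney category.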

| Structure (SMILES) | fraction of imaged embryos annotated as normal kidney |
| --- | --- |
| CC(C)(Oc1ccc(C2CC2(Cl)Cl)cc1)C(=O)O (stereo unspecified) [Ciprofibrate] | 0.818 |
| CC(C)(C)NC[C@H](O)COc1cccc2c1CCCC2=O [(-) -Levobunolol hydrochloride] | 0.917 |
| CC(C)CC(=O)N[C@H](C(=O)N[C@H](C(=O)N[C@@H](CC(C)C)[C@@H](O)CC(=O)N[C@@H](C)C(=O)N[C@@H](CC(C)C)[C@@H](O)CC(=O)O)C(C)C)C(C)C [Pepstatin A] | 0.818 |
| N=C(N)N1CCc2ccccc2C1 [Debrisoquin sulfate] | 0.667 |
| CC(C)(C)NC(=O)[C@@H]1CN(Cc2cccnc2)CCN1C[C@@H](O)C[C@@H](Cc1ccccc1)C(=O)N[C@H]1c2ccccc2C[C@H]1O [Indinavir sulfate] | 1 |
| CC(CN1c2ccccc2Sc2ccccc21)N(C)C (stereo unspecified) [Promethazine hydrochloride] | 0.833 |
| CO[C@H]1/C=C/O[C@@]2(C)Oc3c(C)c(O)c4c(c3C2=O)C2=NC3(CCN(CC(C)C)CC3)NC2=C(NC(=O)/C(C)=C\C=C\[C@H](C)[C@H](O)[C@@H](C)[C@@H](O)[C@@H](C)[C@H](OC(C)=O)[C@@H]1C)C4=O [Rifabutin] | 0.583 |
| CC(C)(C)NCC(O)COc1cccc2c1CCC(=O)N2 (stereo unspecified) [Carteolol hydrochloride] | 0.917 |
| C=C(CC)C(=O)c1ccc(OCC(=O)O)c(Cl)c1Cl [Ethacrynic acid] | 0.75 |
| CCN(CC)CCNC(=O)c1ccc(N)cc1 [Procainamide hydrochloride] | 0.455 |
| CC[C@H](C)[C@H](N)C1=N[C@H](C(=O)N[C@@H](CC(C)C)C(=O)N[C@H](CCC(=O)O)C(=O)N[C@H](C(=O)N[C@H]2CCCCNC(=O)[C@H](CC(N)=O)NC(=O)[C@@H](CC(=O)O)NC(=O)[C@H](Cc3cnc[nH]3)NC(=O)[C@@H](Cc3ccccc3)NC(=O)[C@H]([C@@H](C)CC)NC(=O)[C@@H](CCCN)NC2=O)[C@@H](C)CC)CS1 [Bacitracin] | 1 |

— the supplement of paper PMC7366291
